This is a sample that favours compounds with a hit; in the whole collection about 4% have one here.
HIF-2a block: HIF-2a reporter inhibitors, primary screen, luminescence, 786-0 RCC cells. 786-0 RCC cells HIF-2a reporter, luciferase luminescence, overnight. inhibition, % at 18.8 µM. actives 0.72% (n = 360,000). AID 624352, 2012;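 active = inhibition of the luminescence signal of 40% or more relative to plate controls, in a single-dose primary screen at 18.75 µM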
TROY NFkB inh: inhibitors of TROY-driven NF-kB signaling, primary screen, Q293 LMP1-TROYcd cells, NF-kB luciferase, uHTS; Q293 LMP1-TROYcd NF-kB luciferase reporter, 4 h; inhibition, % at 10 µM; actives 0.98% (n = 360,000);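 active = compounds whose plate-normalised and pattern-corrected inhibition of the luciferase reporter signal at the single screening dose is 50% or more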
KKLEB tox: cytotoxicity in KKLEB CF airway cells, primary screen, cytotoxicity control for CF NF-kB inhibitor project, cell-based, uHTS, fluorescence assay plates; actives 0.36% (n = 360,000); KKLEB CF airway cells viability, ATPlite luminescence, overnight; active compounds read low; cells stimulated with P. aeruginosa culture filtrate; activity change (cytotoxicity), % at 5 µM;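 active = corrected activity change at or below -50% at 5 µM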
CF NFkB inh: inhibitors of PAF-induced NF-kB signaling, primary screen, cell-based, GFP fluorescence, uHTS; KKLEB NF-kB-GFP reporter, GFP fluorescence overnight; inhibition, % at 5 µM; actives 0.86% (n = 360,000); AID 588850, 2011;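 active = at least 50% inhibition at 5 µM, scaled per plate between neutral and stimulator controls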;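 note: PAF is a Pseudomonas aeruginosa culture filtrate used as stimulus; plate controls were PAF-stimulated DMSO wells for no effect and unstimulated DMSO wells for full effect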
Peg3 prom inh: Peg3 promoter-driven luciferase inhibitors, primary screen, cell-based, HeLa, luciferase luminescence; HeLa PEG-Prom luciferase reporter, overnight; inhibition, % at 20 µM; actives 1.7% (n = 360,000); AID 588405, 2011;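 active = inhibition of at least 50% at 20 µM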
TWEAK-Fn14 inh: inhibitors of TWEAK-Fn14 signaling, primary screen, luciferase reporter cells, uHTS. TWEAK-stimulated Fn14 reporter cells, luciferase luminescence, 8 h. actives 2% (n = 360,000). inhibition, % at 10 µM. AID 1159606, 2016; in the data active = inhibition above about 50%
* = called active by the depositor; x = no result given.

SMILES | HIF-2a block | TROY NFkB inh | KKLEB tox | CF NFkB inh | Peg3 prom inh | TWEAK-Fn14 inh
O=C1NC[C@H](CCCCN2CCN(CCC3CCCCC3)C(=O)C2=O)N(CCC2CCCCC2)C1=O | 14.3 | 9.4 | x | x | x | -6.1
O=C(/C=C/Nc1ccccc1)c1ccccc1 | -131.2 | -22.5 | -11.6 | 3.7 | -250.1 | 36.6
Cc1ccc(NS(=O)(=O)c2cc(Br)cnc2N)c(Cl)c1 | 13.4 | 9.6 | -5.4 | 12.5 | -23.9 | 15.4
CCCCCCCCCCCCC/C=C/[C@@H](O)[C@@H](N)CO | 6.0 | -5.4 | -1.0 | -8.4 | 55.3* | -30.0
O=C(O)c1ccc(OCc2ccc(C(=O)O)o2)cc1 | -50.9 | -19.8 | 13.3 | -0.4 | -63.2 | -9.8
Brc1cc2c(cc1/C=N/Nc1nc3ccccc3s1)OCO2 | -230.2 | 78.8* | 3.6 | 3.5 | -99.1 | 57.3*
CC(C)C[C@H]1CN(CCCC[C@H]2CNC(=O)C(=O)N2CC2CCCCC2)C(=O)C(=O)N1CCc1ccccc1 | 5.5 | 5.8 | x | x | x | 7.4
CC(=O)Nc1cccc(-c2csc(Nc3ccccn3)n2)c1 | -239.7 | 2.4 | 12.4 | -10.3 | -203.1 | 57.9*
COc1ccc(-c2ccc(C(=O)NCc3ccco3)c3occc23)c(C)c1 | -192.0 | -17.8 | -7.6 | -0.8 | -144.8 | 4.3
Cc1ccc(S(=O)(=O)N(C)C)cc1NC(=O)COC(=O)c1ccc2ccccc2n1 | 10.5 | 7.9 | -2.8 | 9.5 | 2.8 | 2.8
C[C@H]1CN([C@@H](C)CO)S(=O)(=O)c2ccc(Br)cc2O[C@@H]1CN(C)C(=O)C1CCOCC1 | -9.6 | 6.9 | 11.4 | -27.2 | 3.0 | 7.3
CCCN1CCC(=O)N([C@H](CSc2ccc(C)cc2)c2ccccc2)CC1 | -239.2 | 50.1* | 1.1 | 16.8 | -192.9 | 37.0
O=C(CSc1nc2ccccc2o1)Nc1nc(-c2ccccc2)cs1 | -36.0 | 80.1* | 4.0 | -7.0 | -101.6 | 84.2*
Clc1ccc2c(c1)C(N1CCNCC1)Cc1ccccc1S2 (centres undefined) | 39.0 | -22.1 | -24.5 | 24.1 | 104.2* | -15.0
Cc1ccc(F)cc1C(=O)N1CCCC1(C)C(=O)NCC(C)C (centres undefined) | 10.1 | 0.0 | 0.8 | 12.9 | 8.1 | -8.2
O=C(Nc1nncs1)C1COc2ccccc2O1 (centres undefined) | -46.5 | -10.2 | -3.1 | -2.2 | -20.0 | -3.1
C[C@]12CC[C@@H]3c4ccc(O)cc4CC[C@H]3[C@@H]1CC[C@@H]2O | -8.0 | 4.8 | 26.8 | -7.1 | 24.8 | 1.2
Cc1ccc(C(=O)NN=CC(=O)c2ccccc2)c(C)c1 | -213.3 | 51.8* | -4.5 | -3.1 | -222.5 | 64.6*
CCOc1cc(CNc2ccc3c(c2)CCC3)ccc1O | -42.9 | 50.2* | -9.0 | 5.1 | -49.1 | 49.2
Cc1ccc(C(=O)Nc2ncc(C)s2)s1 | -84.1 | 16.4 | -22.4 | -6.8 | -93.7 | 57.3*
COc1ccc(C(C)(O)c2nc(-c3cccc(NC(C)=O)c3)cs2)cc1 (centres undefined) | 3.5 | -7.0 | -3.4 | 10.5 | 3.4 | -7.2
Clc1ccccc1Nc1nnc(-c2ccncc2)s1 | -10.1 | 59.8* | -26.8 | 27.5 | -32.0 | 89.1*
c1ccc(-c2cc(-c3nnc4n3N=C(c3ccc5ccccc5c3)CS4)[nH]n2)cc1 | -49.5 | 6.0 | -5.9 | -20.0 | 20.4 | 67.9*
CCOC(=O)C(C(=O)OCC)C(Nc1ccc(Br)cc1)c1ccccc1 (centres undefined) | 23.7 | 4.9 | -9.3 | 25.2 | 11.1 | 54.1*
CC(=O)c1ccc(N2CCN(C(=O)c3cc(-c4cccnc4)nc4ccc(Br)cc34)CC2)cc1 | -22.1 | -5.3 | -3.9 | -8.1 | 16.1 | 4.9
SMILES | HIF-2a block | TROY NFkB inh | KKLEB tox | CF NFkB inh | Peg3 prom inh | TWEAK-Fn14 inh
NC(=O)Cn1c(=O)n(CCC(=O)NCCSCc2ccccc2)c(=O)c2ccccc21 | 10.6 | 71.0* | -8.9 | 0.3 | 8.9 | 17.5
CN1c2ccccc2C(C)(C)C12C=Cc1cc(O)ccc1O2 (centres undefined) | 36.7 | 34.3 | -1.6 | -5.8 | 35.9 | 53.4*
CCOc1cc(CNC(C)(C)CO)cc(Br)c1OCc1ccc(Cl)cc1Cl | -25.5 | -31.4 | -13.9 | 20.6 | 58.0* | -34.1
CC(C)(C)c1ccc(Nc2n[nH]c3ccccc23)cc1 | -148.7 | 52.6* | -38.0 | 19.8 | -262.3 | 52.6*
CC1CCC(C(C)C)C(OC(=O)C[n+]2cc(-c3ccc(Cl)cc3)n3c2CCC3)C1 (centres undefined) | -8.9 | 54.6* | -24.9 | 20.2 | 22.1 | 18.3
Cc1nnc(C)c2c(C)n(-c3ccc4ncccc4c3)c(C)c12 | 11.3 | 51.9* | 0.7 | 8.0 | -8.7 | 0.8
CCOC(=O)c1c(NC(=O)CSc2nc3ccccc3o2)sc(C(C)=O)c1C | -71.1 | 33.8 | -6.0 | -0.7 | -92.9 | 68.6*
O=S(=O)(c1ccccc1)N1CCN(c2cccc(Cl)c2)CC1 | -1.4 | -9.9 | 13.7 | -13.7 | 2.8 | -2.1
CC(=O)Nc1ccc(/C=C2\Sc3ccccc3C2=O)cc1 | 50.3* | -16.8 | -3.0 | -0.2 | -108.6 | -23.6
Cc1ccc([N+](=O)[O-])cc1S(=O)(=O)Nc1ccc(O)c(Sc2ncn[nH]2)c1 | 14.6 | -10.1 | -1.7 | 19.9 | 15.8 | 21.6
Cc1noc(C)c1NC(=O)Nc1ccc2c(c1)C(=O)N([C@H](C)CO)C[C@H](C)[C@H](CN(C)C)O2 | 6.1 | -6.9 | 9.3 | 1.7 | -2.0 | 1.3
COc1ccc2nc(/N=C\N(C)C)sc2c1 | -73.2 | -27.5 | -0.1 | 2.8 | -54.8 | -1.1
CC[n+]1cccc(-c2nc3ccccc3s2)c1 | 28.7 | 64.1* | 0.9 | -4.8 | 7.9 | 69.4*
Cc1ccc(-c2nnc(Nc3ccccc3)o2)cc1 | 5.3 | 65.5* | -47.9 | -34.6 | 20.2 | 93.7*
Cc1cc(C)cc(Nc2nc3c(S(=O)(=O)c4ccccc4)nnn3c3ccccc23)c1 | 15.0 | 7.1 | 2.5 | -2.7 | -0.8 | -21.0
O=C(c1ccc(Cl)cc1)c1cnc(-c2ccc(Cl)cc2)s1 | -110.5 | -53.4 | -3.5 | -8.3 | -66.2 | -13.6
CSc1cccc(NC(=S)N(CCCN2CCCC2)Cc2cccs2)c1 | 5.2 | 7.9 | -10.0 | -8.4 | 0.9 | -10.8
Cc1ccccc1-c1cccc([C@@H]2C[C@H]3[C@H](CON3C)CN2Cc2ccccc2)c1 | 11.8 | -6.8 | -12.7 | 20.1 | 21.0 | -0.8
CSc1nc(O)c(Nc2ccccc2)c(=O)[nH]1 | -16.8 | -16.9 | 2.8 | 5.5 | -25.4 | -9.2

Compound activity deposited in PubChem BioAssay by Sanford-Burnham Center for Chemical Genomics.
